# Active and inactive are the calls of the source. The rule behind the calls is not given here.
# Tested on: Aerobactin synthetase IucA (Klebsiella pneumoniae, hypervirulent)
# Assay: IucA enzyme inhibition, biochemical, LOPAC library, absorbance readout (AID 1346212);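 note: 100% = no compound wells and 0% = no enzyme wells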
# Conditions: IucA enzyme assay, absorbance (OD) readout; stronger effect = lower value;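 tested at 8 µM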
row,SMILES,remaining activity
1,Cc1[nH]c(=O)c(C#N)cc1-c1ccncc1,123% (inactive)
2,COc1ccc(NC(=O)c2ccc(-c3ccc(-c4noc(C)n4)cc3C)cc2)cc1N1CCN(C)CC1,112% (inactive)
3,N[C@H](C(=O)O)[C@H](O)C(=O)O,106% (inactive)
4,O=c1oc(Cl)c(Cl)c2ccccc12,92.9% (inactive)
5,CC(C)NC[C@@H](O)COc1ccc(CC(N)=O)cc1,117% (inactive)
6,NCCS(=O)O,101% (inactive)
7,N=C(N)SCCc1ccc(CCSC(=N)N)cc1,102% (inactive)
8,COC(=O)Nc1nc2ccc(C(=O)c3cccs3)cc2[nH]1,117% (inactive)
9,CC[C@H](C)[C@H]1O[C@]2(CC[C@@H]1C)C[C@@H]1C[C@@H](C/C=C(\C)[C@@H](O[C@H]3C[C@H](OC)[C@@H](O[C@H]4C[C@H](OC)[C@@H](O)[C@H](C)O4)[C@H](C)O3)[C@@H](C)/C=C/C=C3\CO[C@@H]4[C@H](O)C(C)=C[C@@H](C(=O)O1)[C@]34O)O2,114% (inactive)
10,CC(=O)C(C)=O,97% (inactive)
11,CN(CC[C@@H](Oc1ccc(C(F)(F)F)cc1)c1ccccc1)CC(=O)O,118% (inactive)
12,COC(=O)C(N)Cc1ccc(Cl)cc1 (centres undefined),91.4% (inactive)
13,CC[C@H]1CN2CCc3cc(OC)c(OC)cc3[C@@H]2C[C@@H]1C[C@H]1NCCc2cc(OC)c(OC)cc21,123% (inactive)
14,CN1CCc2c(cc(O)c(O)c2Cl)C(c2cccc(Cl)c2)C1 (centres undefined),96.8% (inactive)
15,CCCCCC[C@@H]([C@@H](C)O)n1cnc2c(N)ncnc21,99.4% (inactive)
16,Nc1ccc(N2C(=O)c3ccccc3C2=O)c(Cl)c1,105% (inactive)
17,COc1cccc(-c2cc(=O)c3ccccc3o2)c1N,95.7% (inactive)
18,N#C/C(=C\c1ccc(O)c(O)c1)C(=O)Nc1ccccc1,103% (inactive)
19,CN(C)CC[C@@H](c1ccc(Cl)cc1)c1ccccn1,117% (inactive)
20,OCc1ccc(-c2nn(Cc3ccccc3)c3ccccc23)o1,118% (inactive)

row,SMILES,remaining activity
1,CC(C(O)c1ccc(O)cc1)N1CCC(Cc2ccccc2)CC1 (centres undefined),105% (inactive)
2,CCCN(CC1CC1)c1nc(C)nc(Nc2c(Cl)cc(Cl)cc2Cl)c1Cl,102% (inactive)
3,NC(=O)OCC(COC(N)=O)c1ccccc1,100% (inactive)
4,CN1C2CCC1CC(NC(=O)c1nn(C)c3ccccc13)C2 (centres undefined),107% (inactive)
5,CC[N+](CC)(CC)CCOc1ccc(/C=C/c2ccccc2)cc1,118% (inactive)
6,CNC[C@H](O)c1ccc(O)c(O)c1,94.5% (inactive)
7,CC(N)=NCCCC[C@@H](N)C(=O)O,124% (inactive)
8,S=C(S)OC1CC2CC1C1CCCC21 (centres undefined),94.5% (inactive)
9,CCOC(=O)c1cnc2c(cnn2CC)c1NN=C(C)C,124% (inactive)
10,Clc1nccc2c1ccc1ccccc12,109% (inactive)
11,Cn1ccc2cc3c(cc21)CCN3C(=O)Nc1cccnc1,102% (inactive)
12,COc1ccc([C@@H]2Sc3ccccc3N(CCN(C)C)C(=O)[C@@H]2OC(C)=O)cc1,109% (inactive)
13,CC(O)C(O)[C@H]1CNc2nc(N)[nH]c(=O)c2N1 (some centres undefined),102% (inactive)
14,CN1C2CCC1CC(OC(=O)c1c[nH]c3ccccc13)C2 (centres undefined),97.7% (inactive)
15,Cc1ccc(S(=O)(=O)/C=C/C#N)cc1,100% (inactive)
16,C[C@@H](CN1CCC(Cc2ccccc2)CC1)[C@@H](O)c1ccc(O)cc1,92.9% (inactive)
17,C=CCN1CCc2c(cc(O)c(O)c2Br)[C@@H](c2ccccc2)C1,116% (inactive)
18,O=C(O)CN(CCOCCOCCN(CC(=O)O)CC(=O)O)CC(=O)O,88.2% (inactive)
19,Oc1ccc(-c2nc(-c3ccc(F)cc3)c(-c3ccncc3)[nH]2)cc1,119% (inactive)

# Source: PubChem BioAssay
